# Test results: article PMC12431657, “Discovery and mechanistic insights of dibenzoylmethane as a broad spectrum inhibitor of coronavirus” (PLOS Pathogens, 2025)
# Counter-ions that a name gives are not always drawn. Like-named read-outs stand apart in the source and are kept apart here. Out of some 3,300 compounds screened, about 60 (2%) showed an effect of 50% or more. This excerpt belongs to a sample that is enriched for strong results.
# System: HCoV-OC43
# Design: species or system RD; HTS, protection from HCoV-OC43 induced cell death, luminescent cell viability (CellCounting-Lite 2.0), inhibition rate
# Settings: 24 h post infection, 1 h compound pre-incubation, 10 µM, inhibitor
smiles,measurement,setting,value
CC(C)=CCc1c(O)cc(O)c2c(=O)c(-c3ccc(O)cc3)coc12 [Lupiwighteone],OC43 Inhibition rate,,63.3%
CC(=O)O[C@H]1C[C@@]2(C)[C@@H](C[C@@H](O)[C@H]3[C@@]4(C)CC[C@@H](O)[C@@H](C)[C@@H]4CC[C@@]32C)/C1=C(\CCC=C(C)C)C(=O)O [Fusidic acid (sodium salt)],OC43 Inhibition rate,,1.2%
O=C(c1ccccc1)c1ccccc1 [Benzophenone],OC43 Inhibition rate,,-0.1%
C=C1C(=O)O[C@H]2C[C@@H](C)[C@@H]3CCC(=O)[C@@]3(C)[C@@H](OC(C)=O)[C@H]12 [Ergolide],OC43 Inhibition rate,,10.6%
O=C(O)[C@H](O)[C@H](O)[C@@H](O)[C@H](O)[C@H](O)CO [NSC 42196],OC43 Inhibition rate,,3.4%
CCCCC1OC(=O)C2=CCCCC21 (centres unmarked) [Sedanolide],OC43 Inhibition rate,,-0.1%
"CC1(C)[C@H](OC(=O)c2ccccc2)CC[C@]2(C)C3=CC[C@@]4(C)[C@@H]5C[C@](C)(COC(=O)c6ccccc6)CC[C@]5(C)CC[C@]4(C)C3=CC[C@@H]12 [3,29-O-Dibenzoyloxykarounidiol]",OC43 Inhibition rate,,-4.4%
N[C@H](C(=O)O)[C@@H]1CC(Cl)=NO1 [Acivicin (hydrochloride)],OC43 Inhibition rate,,61.6%
CC(C)=CCC[C@](C)(O)[C@@H]1CC=C(C)CC1 [Levomenol],OC43 Inhibition rate,"OC43 Inhibition rate, 24 h",-0.7%
CC(=O)NCCCC[C@H](N)C(=O)O [Nepsilon-Acetyl-L-lysine],OC43 Inhibition rate,,-0.2%
C[C@@H]1[C@H](O)[C@@H](C)/C=C/C=C/C=C/C=C/C=C/C=C/C=C/[C@H](O[C@@H]2O[C@H](C)[C@@H](O)[C@H](N)[C@@H]2O)C[C@@H]2O[C@](O)(C[C@@H](O)C[C@@H](O)[C@H](O)CC[C@@H](O)C[C@@H](O)CC(=O)O[C@H]1C)C[C@H](O)[C@H]2C(=O)O [amphotericin B],OC43 Inhibition rate,,103.7%
CCCCCCCCCC(O)CC(=O)O (centres unmarked) [3-Hydroxydodecanoic acid],OC43 Inhibition rate,,-3.9%
COc1ccc(-c2oc3c(CC=C(C)C)c(O)cc(O)c3c(=O)c2O[C@@H]2O[C@@H](C)[C@H](O)[C@@H](O)[C@H]2O)cc1 [Baohuoside I],OC43 Inhibition rate,,70.2%
CCC/C=C1\OC(=O)C2=C1CC[C@H]1[C@H]3C=C4C(=O)O/C(=C\CCC)[C@@]4(CC3)[C@@H]21 [Levistolide A],OC43 Inhibition rate,,77.4%
COC(=O)C1=CO[C@@H](O[C@@H]2O[C@H](CO)[C@@H](O)[C@H](O)[C@H]2O)[C@@H]2[C@@]3(C)O[C@H]3[C@@H](O)[C@]12O [Sesamoside],OC43 Inhibition rate,,-1.2%
C=C1[C@@H](C)[C@H]2[C@H](Cc3ccccc3)NC(=O)[C@]23OC(=O)/C=C/[C@H](O)CCC[C@@H](C)C/C=C/[C@H]3[C@@H]1O [Cytochalasin B],OC43 Inhibition rate,,63%
Cn1cnc2c(ncn2[C@@H]2O[C@H](CO)[C@@H](O)[C@H]2O)c1=O [1-Methylinosine],OC43 Inhibition rate,,0.1%
Nc1ncnc2c1ncn2[C@@H]1C[C@H](CO)[C@@H](O)[C@H]1O [Aristeromycin],OC43 Inhibition rate,,53.9%
CC(C)=CCc1cc(-c2coc3cc(O)cc(O)c3c2=O)cc(O)c1O [Glycyrrhisoflavone],OC43 Inhibition rate,,2.1%
CC(=O)O[C@@H]1CC[C@@]2(C)[C@@H](CC[C@]3(C)[C@@H]2[C@H](O)C=C2[C@@H]4[C@@H](C)[C@H](C)CC[C@]4(C)CC[C@]23C)[C@@]1(C)C(=O)O [3-O-Acetyl-11-hydroxy-beta-boswellic acid],OC43 Inhibition rate,,15.2%
CC(C)=CCc1c(O)cc(O)c2c(=O)cc(-c3ccc(O)cc3)oc12 [Licoflavone C],OC43 Inhibition rate,,7.3%
CC(C)=CCc1c(O)ccc(-c2coc3cc(O)cc(O)c3c2=O)c1O [Licoisoflavone A],OC43 Inhibition rate,,59.7%
Oc1cc(O)cc(/C=C/c2c(O)cccc2O)c1 [Gnetol],OC43 Inhibition rate,,-1%
C[C@@H]1C/C=C/C=C/C=C/C=C/[C@H](O[C@@H]2O[C@H](C)[C@@H](O)[C@H](N)[C@@H]2O)C[C@@H]2O[C@](O)(C[C@@H](O)C[C@H]3O[C@@H]3/C=C/C(=O)O1)C[C@H](O)[C@H]2C(=O)O [Natamycin],OC43 Inhibition rate,,-0.1%
"O=C(CC(=O)c1ccccc1)c1ccccc1 [DBM, dibenzoylmethane]",OC43 Inhibition rate,,102.9%
CC(C)=CCc1c(-c2ccc(O)cc2O)oc2c(CC=C(C)C)c(O)cc(O)c2c1=O [Mulberrin],OC43 Inhibition rate,,51.7%
CC(=O)c1cc2c(CO)cc(O)cc2oc1=O [Armillarisin A],OC43 Inhibition rate,,-0.4%
"Cn1cc(C(=O)O)ccc1=O [1-Methyl-6-oxo-1,6-dihydropyridine-3-carboxylic acid]",OC43 Inhibition rate,,0.2%
COc1cc([C@H]2Oc3cc([C@H]4Oc5cc(O)cc(O)c5C(=O)[C@@H]4O)ccc3O[C@@H]2CO)ccc1O [Silibinin],OC43 Inhibition rate,"OC43 Inhibition rate, 24 h",1.4%
CCC/C=C\C=C\CCCCCCCCCO [Bombykol],OC43 Inhibition rate,,1.1%
C[C@]12CC[C@@H](O)C[C@H]1CC[C@@H]1[C@@H]2[C@@H](O)C[C@@]2(C)[C@H]1CC[C@]2(O)C(=O)CO [Tetrahydrocortisol],OC43 Inhibition rate,,-0.2%
CC(C)=CCc1c(-c2ccc(O)cc2O)oc2c3c(cc(O)c2c1=O)OC(C)(C)C=C3 [Morusin],OC43 Inhibition rate,,5.8%
O=S(=O)(O)CCO [Isethionic acid sodium salt],OC43 Inhibition rate,,-0.5%
O=C(CCc1ccc(O)c(O)c1)NCCCNCCCCNCCCNC(=O)CCc1ccc(O)c(O)c1 [Kukoamine A],OC43 Inhibition rate,,2.2%
CC(C)=CCc1cc(-c2coc3cc(O)ccc3c2=O)ccc1O [Neobavaisoflavone],OC43 Inhibition rate,,18.1%
C=C[C@H]1CN2CC[C@@]3(C(=O)Nc4ccccc43)[C@@H]2C[C@@H]1/C(=C\OC)C(=O)OC [Isocorynoxeine],OC43 Inhibition rate,,-0.3%
Nc1ncnc2c1ncn2[C@H]1C[C@H](O)[C@@H](CO)O1 [2'-Deoxyadenosine monohydrate],OC43 Inhibition rate,"OC43 Inhibition rate, 24 h",-2.3%
O=c1cc(-c2ccc(O)cc2)oc2c([C@@H]3O[C@H](CO)[C@@H](O)[C@H](O)[C@H]3O)c(O)c([C@@H]3OC[C@@H](O)[C@H](O)[C@H]3O)c(O)c12 [Vicenin-1],OC43 Inhibition rate,,-1.7%
CC(C)=CCc1c(O)cc(O)c2c(=O)c(O[C@@H]3O[C@@H](C)[C@H](O)[C@@H](O)[C@H]3O)c(-c3ccc(O)cc3)oc12 [IKarisoside A],OC43 Inhibition rate,,14.9%
Nc1ncnc2c1ncn2[C@@H]1O[C@H](CO)C[C@H]1O [Cordycepin],OC43 Inhibition rate,,-0.3%
O=C(O)c1ccccc1 [Benzoic acid],OC43 Inhibition rate,,-0.2%
COc1nccc(N)n1 [2-O-Methylcytosine],OC43 Inhibition rate,,0.2%
CCC/C=C1\OC(=O)C2=C1CC[C@@H](O)[C@H]2O [Senkyunolide H],OC43 Inhibition rate,,-0.5%
COc1ccc(-c2oc3c(CC=C(C)C)c(O[C@@H]4O[C@H](CO)[C@@H](O)[C@H](O)[C@H]4O)cc(O)c3c(=O)c2O[C@@H]2O[C@@H](C)[C@H](O)[C@@H](O)[C@H]2O[C@@H]2OC[C@@H](O)[C@H](O)[C@H]2O)cc1 [Epimedin B],OC43 Inhibition rate,,1%
CC(=O)O[C@@H]1CC[C@@]2(C)[C@@H](CC[C@]3(C)[C@@H]2CC=C2[C@@H]4[C@@H](C)[C@H](C)CC[C@]4(C)CC[C@]23C)[C@@]1(C)C(=O)O [3-Acetyl-beta-boswellic acid],OC43 Inhibition rate,,66.7%
COc1ccc(-c2oc3c(CC=C(C)C)c(O)cc(O)c3c(=O)c2O)cc1 [Icaritin],OC43 Inhibition rate,,0.1%
CCC/C=C1\OC(=O)C2=C1CC[C@H](O)[C@H]2O [Senkyunolide I],OC43 Inhibition rate,,-0.4%
COc1ccc([C@H]2OC[C@H]3[C@@H]2CO[C@@H]3c2ccc(OC)c(OC)c2)cc1OC [Pinoresinol dimethyl ether],OC43 Inhibition rate,"OC43 Inhibition rate, 24 h",1.1%
C[C@H]1[C@H](C)CC[C@]2(C)CC[C@]3(C)C(=CC[C@@H]4[C@@]5(C)CC[C@@H](O)[C@](C)(C(=O)O)[C@@H]5CC[C@]43C)[C@H]12 [β-Boswellic acid],OC43 Inhibition rate,,-0.2%
O=c1c(-c2ccc(O)cc2)coc2cc(O)cc(O)c12 [Genistein],OC43 Inhibition rate,,6.8%
O=C(O)c1ccc(=O)oc1 [Coumalic acid],OC43 Inhibition rate,,10.5%
CC1=CC(=O)C(C(C)C)CC1 (centres unmarked) [Piperitone],OC43 Inhibition rate,,-0.8%
COc1ccc(-c2oc3c(CC=C(C)C)c(O)cc(O)c3c(=O)c2O[C@@H]2O[C@@H](C)[C@H](O)[C@@H](O)[C@H]2O[C@@H]2O[C@@H](C)[C@H](O)[C@@H](O)[C@H]2O)cc1 [2''-O-Rhamnosylicariside II],OC43 Inhibition rate,,0.3%
CC(=O)O[C@@]12CO[C@@H]1C[C@H](O)[C@@]1(C)C(=O)[C@H](O)C3=C(C)[C@@H](OC(=O)[C@H](O)[C@@H](NC(=O)c4ccccc4)c4ccccc4)C[C@@](O)([C@@H](OC(=O)c4ccccc4)[C@H]21)C3(C)C [10-Deacetyltaxol],OC43 Inhibition rate,,0.2%
CC1(C)CCC[C@]2(C)[C@H]3CCO[C@]3(C)CC[C@@H]12 [Ambroxide],OC43 Inhibition rate,,-0.5%
C=C1C[C@@]23CC[C@H]4[C@@](C)(CCC[C@@]4(C)C(=O)O[C@@H]4O[C@H](CO)[C@@H](O)[C@H](O)[C@H]4O[C@@H]4O[C@H](CO)[C@@H](O)[C@H](O)[C@H]4O)[C@@H]2CC[C@]1(O[C@@H]1O[C@H](CO)[C@@H](O)[C@H](O[C@@H]2O[C@H](CO)[C@@H](O)[C@H](O)[C@H]2O)[C@H]1O[C@@H]1O[C@H](CO)[C@@H](O)[C@H](O)[C@H]1O)C3 [Rebaudioside D],OC43 Inhibition rate,,1.1%
